# Assay results as given in PubChem BioAssay AID2685 (National Center for Advancing Translational Sciences (NCATS), 2010).
# The whole screen tested about 320,000 compounds, of which about 2,100 (0.66%) were called active. Inconclusive results (about 53%) are left out. The call rests on the fitted dose curve; in most records, active means well fitted inhibition curve with a large enough effect in the signal ratio, with a control signal flat (not every such curve was filed as active); inconclusive means small, poorly fitted or top-dose-only effect, or effect the other way, or a change in a side signal; inactive means flat fitted curve, though single readings scatter; the % refers to the signal ratio. Shown is part of a subset that was picked to be rich in actives.
# Experiment: qHTS Assay for Lipid Storage Modulators in Drosophila S3 Cells;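 on cell number change: cells counted by Cell Tracker Red CMTPX staining in the red channel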; on lipid storage change, negative = inhibition: on the % scale 0 is the no-effect control and ±100 the full control effect
# Settings: BODIPY lipid droplet fluorescence, 18-24 h, cells fed with added oleic acid; cell number change: measured here: cell count max response; series mostly up to 46.1 µM; lipid storage change, negative = inhibition: at the top concentration
# Summary of the method: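 Drosophila S3 cells loaded with oleic acid (400 uM, as added) and compounds at several concentrations; lipid droplets imaged by 488-nm laser-scanning cytometry, 500–530 nm intensity and object ratio to cell channel. Percent activity normalized to 20 uM Triacsin C.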
# Potency means the concentration at half of the fitted maximal effect.
SMILES,"lipid storage change, negative = inhibition",cell number change [%],outcome,Potency
CCCCCCSc1ccc([C@@H]2[C@H]3C(=O)N(C)C(=O)[C@H]3[C@]3(C(=O)OC)CCCCN23)cc1,–,–,–,20600 nM (active)
C[C@H](NC(=O)Nc1cccc(C(F)(F)F)c1)C(=O)O,–,14.7,inactive,–
CCc1cc(=O)oc2c(C)c(OCC(=O)N3CC[C@@]4(O)CCCC[C@H]4C3)ccc12,-24.5% (inactive),2.62,–,–
O=C1NC(=O)N(Cc2ccccc2F)C1=O,2.47% (inactive),21.6,–,–
CC(=O)Nc1ccc(C(=O)NNC(=O)c2ccc(Cl)cc2)cc1,–,–,inactive,–
CCCn1c(SCC(=O)Nc2ccc(NC(C)=O)cc2)nc2c1c(=O)n(C)c(=O)n2C,–,7.69,inactive,–
CC(NC(=O)c1ccccc1)C(=O)NC1=NCCS1 (centres undefined),-13.9% (inactive),-3.51,–,–
Cc1cccc(NC(=O)C2CCCN2C(=O)NC2CCCCC2)c1 (centres undefined),9.23% [at 9.22 µM] (inactive),-1.91,–,–
O=C(/C=C/c1cccc([N+](=O)[O-])c1)N1CCN(C(=O)c2ccco2)CC1,–,23.6,inactive,–
Cc1cccc(OCC(=O)N=Nc2c(O)[nH]c3ccc([N+](=O)[O-])cc23)c1,-6.55% (inactive),-0.974,–,–
O=C(NNS(=O)(=O)c1ccccc1)c1ccc([N+](=O)[O-])cc1,–,3.57,inactive,–
COc1ccc2c(C)cc(N3CCOCC3)nc2c1,–,-8.65,–,4610 nM (active)
c1ccc(CCNCC2COc3ccccc3O2)cc1 (centres undefined),7.04% (inactive),16.7,–,–
CN(C)N=C1c2cc(S(=O)(=O)N(C)C)ccc2-c2ccc(S(=O)(=O)N(C)C)cc21,–,-8.49,inactive,–
O=C1CCCN1c1ccc(C(=O)N(Cc2nnc(-c3ccccc3Cl)o2)C2CC2)cc1,–,-25.6,inactive,–
COc1ccc(-c2c3c(=O)n(C)c(=O)n(C)c3cn2-c2ccccc2O)cc1,-3.76% (inactive),9.81,–,–
Cc1ccccc1C(=O)Nc1cccc(-c2ccc3nncn3n2)c1,-1.94% (inactive),10.3,–,–
O=C(NCc1ccccc1)C(c1ccccc1)N(C(=O)c1csnn1)C1CC1 (centres undefined),-16.2% (inactive),0.427,–,–
CCN(CC)c1ccc(/C=C2\CCC(/C=C(\C#N)C(=O)Nc3ccccc3F)=C2N2CCOCC2)cc1,–,1.95,–,580 nM (active)
N#C/C(=C\C1=C(N2CCOCC2)C(=C/c2cccc([N+](=O)[O-])c2)/CC1)C(=O)Nc1ccccc1F,–,1.41,–,2060 nM (active)
O=C(CCl)N1c2ccccc2OCC1c1ccccc1 (centres undefined),–,-20.4,inactive,–
CC(C)/C=N/Nc1nc2c(c(=O)n(C)c(=O)n2C)n1C,-8.14% (inactive),-4.59,–,–
CSc1nnc(C(C)c2ncc(C(F)(F)F)cc2Cl)n1C (centres undefined),–,29.4,inactive,–
